Data as given in PubChem BioAssay AID1159580 (chemical genetic matrix, 2015).
Several values for one entry are separate records, joined by “and”; a condition that tells them apart may be missing. Identical values can stand only once. The whole screen tested about 5,500 compounds, of which about 2,000 (36%) were called active. Not shown: some 18% with an inconclusive outcome. No stated cut-off is given here; in the data, active means normalized growth mostly below about 0.91 (no sharp cut-off); inconclusive means no clear call, values can overlap the other calls; inactive means mostly above about 0.92. The list shows a part of the results.

Assay: chemical genetic growth profiling, strain panel (AID 1159580);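 further: tested at 20 µM; growth read once vehicle control cultures reached saturation at 30 °C; 1 = growth at the plate median or of vehicle wells; lower values mean less growth of the strain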
Settings: S. cerevisiae deletion strains, growth OD
[1] = locus YAL040C, strain CLN3, active compounds read low
[2] = locus YCL061C, strain MRC1 (second series), active compounds read low
[3] = locus YDR363W, strain ESC2, active compounds read low
[4] = locus YER002W, strain NOP16, active compounds read low
[5] = locus YMR263W, strain SAP30, active compounds read low
[6] = locus YMR307W, strain GAS1, active compounds read low
[7] = locus YNL175C, strain NOP13, active compounds read low
[8] = locus YNL197C, strain WHI3, active compounds read low
[9] = locus YNL224C, strain SQS1, active compounds read low
[10] = locus YOR083W, strain WHI5 (second series), active compounds read low
[11] = locus YPL055C, strain LGE1, active compounds read low

Measured: normalized growth

CN(C)CCOC(C)(c1ccccc1)c1ccccn1 (configuration not stated)
inactive: locus YAL021C, strain ccr4, active compounds read low 1.03 | locus YAL026C, strain drs2, active compounds read low 1 | locus YAL030W, strain snc1, active compounds read low 0.993 | [1] 0.998 | locus YBL061C, strain skt5, active compounds read low 1 | locus YBR009C, strain hhf1, active compounds read low 1 | locus YBR021W, strain FUR4, active compounds read low 1.01 | locus YBR023C, strain chs3, active compounds read low 1.01 | locus YBR171W, strain sec66, active compounds read low 1 | locus YBR229C, strain ROT2, active compounds read low 1.01 | locus YBR231C, strain swc5, active compounds read low 1 | locus YBR279W, strain paf1, active compounds read low 1.01 | locus YCL011C, strain gbp2, active compounds read low 1 | locus YCL016C, strain dcc1, active compounds read low 1.01 | locus YCL029C, strain bik1, active compounds read low 0.958 | [2] 1.01 | locus YCL061C, strain MRC1, active compounds read low 1.01 | locus YCL069W, strain vba3, active compounds read low 1.02 | locus YCR088W, strain abp1, active compounds read low 1.02 | locus YDL005C, strain med2, active compounds read low 1.01 | locus YDL035C, strain GPR1, active compounds read low 1.02 | locus YDL040C, strain nat1, active compounds read low 1.01 | locus YDL074C, strain BRE1, active compounds read low 0.977 | locus YDL101C, strain DUN1, active compounds read low 0.989 | locus YDL185W, strain tfp1, active compounds read low 0.953 | locus YDL192W, strain arf1, active compounds read low 0.99 | locus YDR001C, strain nth1, active compounds read low 1.01 | locus YDR069C, strain doa4, active compounds read low 0.975 | locus YDR101C, strain arx1, active compounds read low 0.993 | locus YDR137W, strain rgp1, active compounds read low 0.991 | locus YDR150W, strain NUM1, active compounds read low 1 | locus YDR159W, strain sac3, active compounds read low 0.928 | locus YDR162C, strain NBP2, active compounds read low 0.998 | locus YDR195W, strain ref2 0.995 | locus YDR297W, strain sur2, active compounds read low 0.973 | locus YDR318W, strain mcm21, active compounds read low 0.981 | locus YDR334W, strain swr1, active compounds read low 1.01 | locus YDR335W, strain msn5, active compounds read low 0.985 | [3] 0.994 | locus YDR388W, active compounds read low 0.989 | locus YDR392W, strain spt3, active compounds read low 0.974 | locus YDR502C, strain sam2, active compounds read low 0.998 | locus YEL003W, strain gim4, active compounds read low 1.01 | locus YEL037C, strain rad23, active compounds read low 1.01 | locus YEL061C, strain CIN8 (second series), active compounds read low 1.01 | locus YEL061C, strain CIN8, active compounds read low 0.991 | [4] 1 | locus YER015W, strain faa2, active compounds read low 1.01 | locus YER016W, strain bim1, active compounds read low 1.01 | locus YER110C, active compounds read low 0.961 | locus YER111C, strain swi4, active compounds read low 1.02 | locus YER155C, strain BEM2 (second series), active compounds read low 0.99 | locus YER155C, strain BEM2, active compounds read low 0.994 | locus YER167W, strain BCK2, active compounds read low 0.986 | locus YFR010W, strain ubp6, active compounds read low 1.02 | locus YGL078C, strain dbp3, active compounds read low 0.981 | locus YGL086W, strain mad1, active compounds read low 1.01 | locus YGL167C, strain pmr1, active compounds read low 1 | locus YGL173C, strain kem1, active compounds read low 1.03 | locus YGL227W, strain vid30, active compounds read low 0.997 | locus YGL240W, strain doc1, active compounds read low 1 | locus YGL248W, strain PDE1, active compounds read low 0.979 | locus YGL253W, strain hxk2, active compounds read low 1.01 | locus YGR135W, strain pre9, active compounds read low 0.951 | locus YGR229C, strain SMI1, active compounds read low 0.995 | locus YGR252W, strain gcn5, active compounds read low 0.994 | locus YHR013C, strain ard1, active compounds read low 0.986 | locus YHR027C, strain rpn1, active compounds read low 1.01 | locus YHR030C, strain SLT2, active compounds read low 1 and 1.04 | locus YHR079C, strain IRE1 (second series), active compounds read low 0.974 | locus YHR079C, strain IRE1, active compounds read low 1.03 | locus YHR094C, strain hxt1, active compounds read low 0.985 | locus YHR129C, strain ARP1, active compounds read low 1 | locus YHR142W, strain chs7, active compounds read low 1.03 | locus YHR200W, strain rpn10, active compounds read low 0.983 | locus YIL066C, strain RNR3, active compounds read low 0.995 | locus YIL073C, strain SPO22, active compounds read low 0.924 | locus YIL125W, strain kgd1, active compounds read low 0.992 | locus YIR030C, strain dcg1, active compounds read low 0.96 | locus YJL092W, strain hpr5, active compounds read low 1.02 | locus YJL095W, strain BCK1 (second series), active compounds read low 0.983 | locus YJL095W, strain BCK1, active compounds read low 0.955 and 1.03 | locus YJL115W, strain asf1, active compounds read low 1.01 | locus YJL129C, strain trk1, active compounds read low 1.03 | locus YJL134W, strain LCB3, active compounds read low 1 | locus YJL154C, strain vps35, active compounds read low 1.01 | locus YJL164C, strain tpk1, active compounds read low 1.01 | locus YJL166W, strain qcr8, active compounds read low 1 | locus YJL168C, strain set2, active compounds read low 0.991 | locus YJL187C, strain SWE1 (second series), active compounds read low 0.977 | locus YJL187C, strain SWE1, active compounds read low 0.999 | locus YJR043C, strain POL32, active compounds read low 1.04 | locus YJR066W, strain TOR1, active compounds read low 0.941 | locus YJR075W, strain HOC1, active compounds read low 0.974 | locus YKL009W, strain mrt4, active compounds read low 0.954 | locus YKL068W, active compounds read low 0.983 | locus YKL085W, strain MDH1 (second series), active compounds read low 0.971 | locus YKL085W, strain MDH1, active compounds read low 0.971 | locus YKL160W, strain elf1, active compounds read low 0.988 | locus YKR001C, strain vps1, active compounds read low 0.976 | locus YKR026C, strain gcn3, active compounds read low 1 | locus YKR091W, strain srl3, active compounds read low 1.01 | locus YLL001W, strain dnm1, active compounds read low 1.02 | locus YLL026W, active compounds read low 1 | locus YLL041C, strain sdh2, active compounds read low 0.963 | locus YLR027C, strain aat2, active compounds read low 0.997 | locus YLR039C, strain RIC1, active compounds read low 0.989 | locus YLR058C, strain SHM2, active compounds read low 0.993 | locus YLR102C, strain apc9, active compounds read low 0.976 | locus YLR113W, strain HOG1, active compounds read low 1.07 | locus YLR221C, strain rsa3, active compounds read low 1.01 | locus YLR258W, strain gsy2, active compounds read low 0.985 | locus YLR262C, strain YPT6 (second series), active compounds read low 1.05 | locus YLR262C, strain YPT6, active compounds read low 0.939 | locus YLR268W, strain sec22, active compounds read low 0.983 | locus YLR320W, strain mms22, active compounds read low 0.984 | locus YLR330W, strain CHS5, active compounds read low 0.995 | locus YLR342W, strain FKS1 (second series), active compounds read low 1.07 | locus YLR342W, strain FKS1, active compounds read low 1.02 | locus YLR357W, strain rsc2, active compounds read low 1.02 | locus YLR370C, strain arc18, active compounds read low 0.967 | locus YLR371W, strain rom2, active compounds read low 0.97 | locus YLR384C, strain iki3, active compounds read low 0.996 | locus YLR418C, strain cdc73, active compounds read low 0.98 | locus YML016C, strain PPZ1, active compounds read low 1 | locus YML032C, strain rad52, active compounds read low 0.997 | locus YML120C, strain ndi1, active compounds read low 0.995 | locus YML124C, strain tub3, active compounds read low 0.985 | locus YMR058W, strain fet3, active compounds read low 1.03 | locus YMR078C, strain ctf18, active compounds read low 0.963 | locus YMR125W, strain sto1, active compounds read low 1 | locus YMR129W, active compounds read low 0.982 | locus YMR205C, strain PFK2, active compounds read low 0.992 | locus YMR223W, strain ubp8, active compounds read low 0.966 | locus YMR231W, strain pep5, active compounds read low 1.01 | [5] 0.991 | [6] 1.04 and 0.992 | locus YNL067W, strain RPL9B, active compounds read low 0.967 | locus YNL071W, strain lat1, active compounds read low 1.01 | [7] 0.992 | locus YNL183C, strain NPR1, active compounds read low 1 | [8] 0.982 | locus YNL209W, strain ssb2, active compounds read low 1.02 | [9] 1 | locus YNL233W, strain BNI4, active compounds read low 0.986 | locus YNL248C, strain rpa49, active compounds read low 1.04 | locus YNL250W, strain rad50, active compounds read low 0.984 | locus YNL271C, strain bni1, active compounds read low 0.987 | locus YNL298W, strain CLA4, active compounds read low 0.989 | locus YNL307C, strain MCK1, active compounds read low 0.983 | locus YNL322C, strain KRE1 (second series), active compounds read low 1.01 | locus YNL322C, strain KRE1, active compounds read low 0.994 | locus YNR049C, strain mso1, active compounds read low 0.962 | locus YNR052C, strain pop2, active compounds read low 0.977 | locus YOL012C, strain htz1 0.665 | locus YOL147C, strain pex11, active compounds read low 0.984 | locus YOR001W, strain rrp6, active compounds read low 1.03 | locus YOR061W, strain CKA2, active compounds read low 0.996 | locus YOR069W, strain VPS5, active compounds read low 0.999 | locus YOR070C, strain gyp1, active compounds read low 1 | locus YOR080W, strain dia2, active compounds read low 1.01 | [10] 0.984 | locus YOR083W, strain WHI5, active compounds read low 0.973 | locus YOR106W, strain vam3, active compounds read low 1.02 | locus YOR136W, strain idh2, active compounds read low 0.983 | locus YOR144C, strain elg1, active compounds read low 0.993 | locus YOR184W, strain ser1, active compounds read low 0.959 | locus YOR231W, strain MKK1, active compounds read low 1.07 | locus YOR265W, strain rbl2, active compounds read low 0.999 | locus YOR270C, strain vph1, active compounds read low 1.07 | locus YOR290C, strain snf2, active compounds read low 1.01 | locus YOR316C, strain cot1, active compounds read low 0.975 | locus YPL051W, strain arl3, active compounds read low 1 | [11] 0.992 and 1.03 | locus YPL078C, strain atp4, active compounds read low 1 | locus YPL106C, strain sse1, active compounds read low 0.98 | locus YPL240C, strain hsp82, active compounds read low 0.977 | locus YPL241C, strain CIN2, active compounds read low 0.999 | locus YPL256C, strain CLN2, active compounds read low 1.03 | locus YPR119W, strain clb2, active compounds read low 0.98 | locus YPR141C, strain kar3, active compounds read low 0.971 | locus YPR163C, strain tif3, active compounds read low 0.977 | locus YPR167C, strain met16, active compounds read low 0.98 | strain wtn01, active compounds read low 0.996

CN(CCOc1ccc(C[C@H](Nc2ccccc2C(=O)c2ccccc2)C(=O)O)cc1)c1ccccn1
inactive: locus YAL013W, strain DEP1, active compounds read low 0.992 | [1] 1.09 | [2] 0.999 | [3] 0.994 | [4] 1 | locus YGR078C, strain PAC10, active compounds read low 1.02 | [5] 1 | [6] 0.996 | [7] 1 | [8] 0.994 | [9] 0.992 | [10] 1.1 | [11] 1
